# Compound activity from PubChem BioAssay.
# ssDAF12 agonist – S. stercoralis DAF-12 nuclear receptor activators, primary screen, cell-based, luminescence, HEK293, GRIP1 co-expression, lit1-tk-luc; Nuclear hormone receptor DAF-12 (Strongyloides stercoralis); HEK293 ssDAF-12/GRIP1 lit1-tk-luc reporter; % of 3 µM dafachronic acid response; activation, % at 6.8 µM; hit rate 1% among 370,000; AID 652126, 2013;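 active = activation above the mean over all tested compounds plus 3 SD, cut at about 0.9% in these data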;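 also: 0% = DMSO-only wells and 100% = 3 µM delta7-dafachronic acid wells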
# SMARCA2 activ – SMARCA2 (BRM) function activators, primary screen, cell-based, luminescence, high throughput; MG213 cells, MMTV-luciferase reporter, dexamethasone, overnight; activation, % at 9.1 µM; hit rate 1% among 370,000; AID 652017, 2013; in the data active = activation above about 7.8%;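 also: 0% = vehicle wells and 100% = reference activator wells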
# hcDAF12 agonist – H. contortus DAF-12 nuclear receptor activators, primary screen, cell-based, luminescence, HEK293, lit1-tk-luc reporter; HEK293 hcDAF-12 lit1-tk-luc reporter; 0% DMSO, 100% Δ7-dafachronic acid; activation, % at 6.8 µM; hit rate 1.4% among 370,000;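 active = activation above the mean of all tested compounds plus 3 SD, cut at about 5.5% in these data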;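 also: 100% = response to 3 µM Δ7-dafachronic acid high control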
# hgDAF-12 ag – H. glycines DAF-12 receptor agonists, primary screen, cell-based, luminescence, HEK293, GAL4 fusion, UAS-luciferase. activation, % at 6.8 µM. hit rate 1.8% among 370,000. AID 687014, 2013. HEK293 GAL4-hgDAF12 UAS-luciferase reporter, agonist luminescence; normalized to butyrate control;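 active = activation above a cutoff set at the mean of all screened compounds plus 3 SD, cut at about 10% in these data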;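 also: 0% = DMSO wells and 100% = sodium butyrate wells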
# DAX1 inh-1 – DAX1 (NR0B1) inhibitors on StAR promoter, primary screen, cell-based, luminescence, SF-1 (NR5A1), full-length DAX-1 | inhibition, % at 6.8 µM | HEK293T StAR-luciferase reporter, SF-1/DAX-1 repression relief | AID 652010, 2013 | hit rate 1.1% among 370,000;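 active = inhibition above the mean over all tested compounds plus 3 SD, cut at about 3.6% in these data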;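 also: 0% = DAX-1 cells with DMSO and 100% = cells lacking DAX-1 with DMSO; higher inhibition means more luminescence from relief of DAX-1 repression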
# DAX1 inh-2 – DAX1 (NR0B1) inhibitors, primary screen, cell-based, HEK293, Gal4-DAX1, luciferase luminescence. hit rate 0.99% among 340,000. Nuclear receptor subfamily 0 group B member 1 (Homo sapiens), P51843. HEK293 Gal4-DAX1 luciferase reporter. AID 504766, 2011. inhibition, % at 6.75 µM;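 active = inhibition above the mean over all tested compounds plus 3 SD, cut at about 4.2% in these data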;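 also: 0% = DAX1-transfected cells with DMSO and 100% = empty-vector control cells with DMSO; inhibition shows as a rise in luminescence from relieved DAX1 repression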
# Target sequence (P51843 207-470 limits assumed): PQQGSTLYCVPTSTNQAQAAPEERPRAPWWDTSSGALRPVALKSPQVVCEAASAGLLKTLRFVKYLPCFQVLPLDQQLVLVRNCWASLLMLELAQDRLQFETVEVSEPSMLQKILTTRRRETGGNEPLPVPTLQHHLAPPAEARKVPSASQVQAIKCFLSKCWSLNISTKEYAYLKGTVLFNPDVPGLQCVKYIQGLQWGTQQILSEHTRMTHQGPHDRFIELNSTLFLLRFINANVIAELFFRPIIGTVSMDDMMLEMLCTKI
# hgDAF12 conf – H. glycines DAF-12 receptor agonists, confirmation, cell-based, luminescence, HEK293, GAL4-LBD fusion. shares compounds with hgDAF-12 ag. HEK293 GAL4-hgDAF12 luciferase reporter, agonist mode; percent of butyrate response. activation, % at 6.8 µM. hit rate 80% among 3,300. AID 743050, 2013;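 active = mean activation over triplicate wells above the hit cutoff derived from the earlier primary screen, cut at about 11% in these data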;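 also: 0% = DMSO low control and 100% = 2 mM sodium butyrate high control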
# LXRb DAF12 ctr – LXR agonists, Gal4 luciferase reporter, confirmation, counter-screen for hgDAF-12 agonist project, cell-based, luminescence, HEK293, H. glycines campaign | shares compounds with hgDAF-12 ag | 24 h | activation, % at 6.8 µM | 3,300 tested, under 10 active;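 active = mean activation of the triplicate above a set limit carried over from the primary screen, none filed active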
# * hit, by the source's call; . = no result given. Compounds with a hit are over-represented: about 4.8% of the library has one in this group of screens.
SMILES,ssDAF12 agonist,SMARCA2 activ,hcDAF12 agonist,hgDAF-12 ag,DAX1 inh-1,DAX1 inh-2,hgDAF12 conf,LXRb DAF12 ctr
Cc1cccc(CSc2cn(CC(=O)N3CCOCC3)c3ccccc23)c1,0.3,2.0,4.3,14.2*,0.8,5.2*,13.1*,0.3
O=C(Cc1ccccc1F)Nc1ccc(SC(F)F)cc1,-0.2,4.2,5.2,16.6*,2.7,3.5,13.9*,0.5
O=C(Nc1ccc(C(F)(F)F)cc1)OC1CC2CC1[C@H]1CCCCN1[C@H]2Cc1ccccc1 (stereo partly specified),0.9,-2.8,-0.6,0.1,-0.9,.,.,.
O=C(Nc1cccnc1)c1cc2cc(Br)ccc2o1,0.0,6.1,5.1,13.9*,2.3,6.6*,14.2*,1.0
O=C(Nc1cccc(-c2nc3ncccc3o2)c1)c1cc2ccccc2o1,-1.1,3.1,-1.5,-1.3,-1.1,-1.7,.,.
COc1ccccc1C(=O)COC(=O)c1ccc(N(C)C)cc1,0.0,-1.9,4.9,15.8*,3.2,4.5*,12.8*,0.6
C/C(=N\NC(=O)c1nn(C)c(C)c1Br)c1cccc(NC(=O)c2ccc(F)cc2)c1,0.1,2.4,5.0,16.7*,4.1*,2.6,4.6,0.2
CC(=O)CSc1ncnc2c1cnn2-c1ccccc1,0.3,4.9,2.9,16.7*,2.9,2.9,17.5*,0.7
O=C(Nc1ccc(SC(F)F)cc1)c1ccccc1F,-0.1,1.0,4.6,15.9*,3.9*,6.2*,15.4*,0.8
COc1ccc(OC)c(NC(=O)COC(=O)/C=C/c2ccco2)c1,-0.9,0.2,0.3,0.0,0.0,0.5,.,.
COc1ccc(NC(=O)Nc2nc3c(s2)CCCC3)cc1,-0.1,1.1,4.3,19.1*,3.4,3.1,15.8*,0.7
Cc1c(C(=O)N2CCN(Cc3cccs3)CC2)oc2ccccc12,-1.5,-4.5,-0.5,-0.6,0.4,0.0,.,.
C[C@@H]1CN([C@@H](C)CO)C(=O)CCCn2cc(nn2)CO[C@H]1CN(C)C(=O)Nc1cccc(C(F)(F)F)c1,-0.3,0.2,-1.3,-2.8,-0.8,.,.,.
O=C(NC1CCCCN(Cc2cccc(C(F)(F)F)c2)C1=O)c1c(F)cccc1F (stereo unspecified),-2.0,-1.4,-2.0,-2.8,-0.6,.,.,.
CN(C)S(=O)(=O)c1ccc(C(=O)N2CCN(C(=O)C3CCCO3)CC2)cc1 (stereo unspecified),-1.3,-2.6,-1.9,2.5,0.8,-0.2,.,.
Nn1cnc2c([nH]c3ccccc32)c1=O,0.8,-1.3,4.1,-0.2,-0.8,0.0,.,.
Cc1cc(OCC(=O)N2CCOCC2)ccc1[N+](=O)[O-],0.0,0.2,3.8,15.1*,1.9,5.2*,8.3,0.2
Cc1ccc(-c2nc(Nc3cccc(C)c3)sc2CC(=O)O)cc1,0.0,2.9,2.6,17.0*,3.5,1.1,5.2,0.3
O=C(Nc1ccc2oc(-c3ccccc3)nc2c1)c1ccco1,1.0*,2.5,4.9,15.3*,3.3,3.7,11.8*,0.7
Cc1csc(Nc2ccc(C(=O)O)cc2)n1,-1.2,-0.8,0.0,0.2,0.4,2.5,.,.
